Shown are actives, neighbours in structure and some others; about 6.3% of the full set was active somewhere.
NADH coupling: inhibitors of PK/LDH coupling enzymes, profiling panel, artefact control, biochemical, MLSMR library. AID 774, 2007. coupled PK/LDH NADH assays, four targets. IC50, µM (titrated, usually from 10 µM). 65,000 compounds, 0.02% hits;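 active means single-dose screening hits from any of four coupled enzyme assays that gave an IC50 when retested across doses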;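 further: the DPM-DC format reads NADH fluorescence rather than 340 nm absorbance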
Fluor 339 460: intrinsic fluorescence of library compounds, ex339/em460 – biochemical, MLSMR library, data from DPM-DC assay, artefact control, profiling panel; compound autofluorescence, ex339/em460 nm, NADH buffer; active compounds read high; 1 = no-compound wells, NADH background; fluorescence fold increase at 10 µM; 65,000 compounds, 5.5% hits;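 active means at 10 µM, mean starting fluorescence two-fold or more over control wells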;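 further: signal is the first read of a kinetic run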
Abs 340nm: compound light absorbance at 340 nm, profiling panel, artefact control, biochemical, MLSMR library, data from PS, PMK, MK assays; compound absorbance at 340 nm, fold over control; fold change at 10 µM; 65,000 tested, under 10 active;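 active means at 10 µM dose, initial 340 nm absorbance at least 2 fold that of control wells; inactive means change under 2 fold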;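 further: initial absorbance extrapolated from kinetic A340 decline of NADH oxidation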
Spn DPM-DC inh: S. pneumoniae DPM-DC inhibitors, primary screen, biochemical, PK/LDH-coupled NADH fluorescence; diphosphomevalonate decarboxylase (Streptococcus pneumoniae D39); purified DPM-DC; calls only at 10 µM; 65,000 compounds, 0.49% hits;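 active means the 320 compounds with the highest percent inhibition in the single-dose primary screen, excluding strongly autofluorescent ones, cut at about 32% in these data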;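 further: kinetic rate of NADH fluorescence loss reporting ADP formed by the decarboxylase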
PMK inhibit: S. pneumoniae PMK inhibitors, primary screen, biochemical, mevalonate pathway, pilot trial included. 65,000 compounds, 0.49% hits. inhibition, % at 10 µM. purified PMK, PK/LDH-coupled NADH absorbance 340 nm. AID 539, 2006. phosphomevalonate kinase (Streptococcus pneumoniae D39);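 active means top-ranked compounds by inhibition in the single 10 µM screen, taking a fixed number of the strongest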
MK inhibit: S. pneumoniae MK inhibitors, primary screen, biochemical, PK/LDH-coupled NADH absorbance | mevalonate kinase [Streptococcus pneumoniae D39] | purified MK, PK/LDH-coupled NADH absorbance 340 nm | inhibition, % at 10 µM | 65,000 compounds, 0.48% hits;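 active means ranked among the strongest by inhibition in the single 10 µM screen, a fixed top-ranked set picked for dose follow-up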
Of the large screens only hits and unclear results are named; the others gave an inactive call.

COC(=O)c1cc(OC)c(OC)cc1N=CC1=C(O)CC(C)(C)CC1=O	none
CCCc1cc(-c2[nH]ncc2-c2ccc3c(c2)OCCCO3)c(O)cc1O	none
Cc1nn(-c2ccccc2)c2nc(N)c(C#N)c(-c3ccc(F)cc3)c12	Fluor 339 460 3.77 (not shown: Spn DPM-DC inh)
O=C(NCc1ccco1)C1CCCN(S(=O)(=O)c2cccc3nsnc23)C1 (configuration not stated)	none
O=C(Nc1ccccc1)c1ccccc1O	Fluor 339 460 2.1 (not shown: Spn DPM-DC inh)
O=c1c2cc(N3CCOCC3)ccc2[nH]c(=S)n1CCCN1CCN(c2ccccc2F)CC1	Fluor 339 460 3.5, Spn DPM-DC inh active
Cc1ccc(N(CN2CCCC2=O)C(=O)c2ccc(OC(C)C)cc2)cc1	none
Cc1nc(NC(=O)CSc2nnnn2Cc2ccccc2)sc1C	none
CC(C)CCNC(=O)c1cnn2c(C(F)(F)F)cc(-c3ccco3)nc12	Fluor 339 460 3
CN(Cc1ccccc1)S(=O)(=O)c1ccc(S(=O)(=O)N2CCN(CCC#N)CC2)cc1	none
COC(=O)COc1ccc(S(=O)(=O)Nc2ccc(C(N)=O)cc2)cc1Cl	none
CCOC(=O)C(C)Oc1ccc2c(C)cc(=O)oc2c1C(C)=O (configuration not stated)	none
CON(C)c1nc(OCCNC(=O)COc2ccc(Cl)cc2C)nc(N(C)C)n1	none
Nc1ccc2oc3ncccc3c(=O)c2c1	none
O=C(NCC1CCCO1)C1CC(=O)N(C2CCCCCC2)C1 (configuration not stated)	PMK inhibit 27
COc1ccccc1-c1cc(C(F)(F)F)nc(S(=O)(=O)CCCC(=O)Nc2cc(C)on2)n1	Fluor 339 460 3.71 (not shown: Spn DPM-DC inh)
COc1ccc(OC(C)=O)c(C2c3cc(OC)c(OC)cc3CCN2C(C)=O)c1 (configuration not stated)	none
c1cncc(-c2nn3c(-c4ccncc4)nnc3s2)c1	none
O=C(Nc1ccc(Nc2ccccc2)cc1)c1ccco1	none
O=[n+]1cc(-c2ccc(F)cc2)n([O-])c2c1CCC2	none
O=C(Nc1ccccc1C(=O)NCCN1CCOCC1)c1ccco1	none
COc1ccc(C(C)(C)C)cc1S(=O)(=O)N1CCN(C)CC1	none
COc1ccc(CCN(Cc2cc3cc4c(cc3[nH]c2=O)OCO4)C(C)=O)cc1OC	Fluor 339 460 2.7
COc1ccc(-c2cn3cccnc3n2)cc1NC(=O)C1CCCC1	Fluor 339 460 4.8 (not shown: Spn DPM-DC inh)
COc1ccc(-c2cc(C(F)(F)F)n3ncc(C(=O)NCC4CCCO4)c3n2)cc1OC (configuration not stated)	none
O=c1cc(-c2ccco2)nc(-c2cccs2)o1	none
COc1ccc2c(c1)cc(C(=O)O)n2C	Fluor 339 460 2.5
COCCCNC(=O)C1CCN(S(=O)(=O)N(CC(C)C)CC(C)C)CC1	none
Cc1ccc2cc(-c3noc(C(C)(C)C)n3)c(=O)[nH]c2c1	Fluor 339 460 3.9
Cc1ccccc1N(C)S(=O)(=O)c1ccc2[nH]cc(C(=O)NCC3CCCO3)c(=O)c2c1 (configuration not stated)	Fluor 339 460 2.15
CCCCCn1c(=NC(=O)c2ccco2)c(C(=O)OCC)cc2c(=O)n3ccccc3nc21	Fluor 339 460 3
OC1(c2cccc(C(F)(F)F)c2)CCN(c2ncnc3c2[nH]c2ccc(F)cc23)CC1	Fluor 339 460 2.5
CCc1ccc(NC(=O)c2ccc3c(c2)C(=O)N(Cc2ccco2)C3=O)cc1	none
CCOCCCn1c(=S)[nH]c2cc3c(cc2c1=O)OCO3	none
Cc1ccccc1Cc1c(C)nc2c(C(=O)NCc3ccco3)cnn2c1C	Fluor 339 460 3.29
CCOc1ccccc1NC(=O)CSc1nnc(CNC(=O)c2ccco2)o1	none
COc1ccccc1NC(=O)C1CCCCC1	none
CC(=O)c1cc2c(cc1NC(=O)CCc1ccccc1)OCO2	Fluor 339 460 2.3
Cc1ccc2[nH]c(=O)c(-c3noc(-c4ccncc4)n3)cc2c1	none
Cc1sc2ncnc(Sc3nnc4sc5ccccc5n34)c2c1C	none
CN(CCC(=O)Nc1ccc2c(c1)OCO2)Cc1ccccc1	MK inhibit 45
CCn1c(O)c(C=NCCN2CCOCC2)sc1=S	none
Cc1ccc(-c2nc(C#N)c(NCc3cccc4c3OCO4)o2)cc1	Fluor 339 460 2.6
O=C(COC(=O)c1cc(S(=O)(=O)N2CCOCC2)ccc1Cl)Nc1ccc2c(c1)OCO2	none
CC1(C)CC(=O)C2=C(C1)N(c1cccc(O)c1)C1=C(C2)C(=O)CC(C)(C)C1	Fluor 339 460 3.62 (not shown: Spn DPM-DC inh)
COc1cccc(Oc2c(C)oc3c(CN4CCOCC4)c(O)ccc3c2=O)c1	Fluor 339 460 3.83 (not shown: Spn DPM-DC inh)
CCCCNC(=O)c1cc2c(=O)n3cccc(C)c3nc2n(Cc2ccccc2)c1=N	Fluor 339 460 4 (not shown: Spn DPM-DC inh)
O=c1oc2c(CN3CCOCC3)c(O)ccc2c2c1CCCC2	Fluor 339 460 3.79 (not shown: Spn DPM-DC inh)
COc1ccc(-c2nc(C#N)c(N3CCOCC3)o2)cc1OC	Fluor 339 460 3.1, MK inhibit 11 (not shown: Spn DPM-DC inh)
Cc1cc(C)c2c(n1)nn1c(N3CCN(Cc4ccccc4)CC3)cc(C)nc21	Fluor 339 460 3.9 (not shown: Spn DPM-DC inh)
COC(=O)C1=CN(C)C=C(C(=O)OC)C1c1ccc(O)c(OC)c1	none
COc1ccc(-c2c(C)oc3c(CN4CCN(C)CC4)c(O)ccc3c2=O)cc1	Fluor 339 460 2.2 (not shown: Spn DPM-DC inh)
COC(=O)c1ccc(C)c(NS(=O)(=O)c2ccc(OC)cc2)c1	none
CCN(CC)c1ccc(-c2nn3c(-c4n[nH]c5c4CCC5)nnc3s2)cc1	Fluor 339 460 2.88
CC(=O)N1CCc2cc(C(=O)CN3CCN(C(=O)c4ccco4)CC3)ccc21	none
CC(C)Oc1ccc(-c2nn(-c3ccccc3)cc2/C=c2\sc3ncnn3c2=O)cc1	Fluor 339 460 3.02 (not shown: Spn DPM-DC inh)
Cc1cc(C)c(O)c(-c2cc(C(=O)Nc3ccc(S(=O)(=O)N4CCOCC4)cc3)[nH]n2)c1	none
COc1cc(-c2nnc(-c3cccs3)o2)cc(OC)c1OC	Fluor 339 460 2.5
NC(=O)c1ccsc1NC(=O)c1nc(-c2ccccc2)n(-c2ccccc2)n1	Spn DPM-DC inh active
CN1CCc2c(sc3c2c(=O)n(-c2ccccc2)c2nnc(SCc4ccc(F)cc4)n32)C1	PMK inhibit active
N#Cc1ccc(CSc2ncnc3c2cnn3Cc2ccccc2)cc1	none
CCSc1nc(-c2ccc(OC)cc2)ccc1C#N	Fluor 339 460 2
CCOC(=O)N1CCN(C(=O)c2cnn3c(C(F)F)cc(-c4ccc(C)cc4)nc23)CC1	Fluor 339 460 2.93
CN1CCCC(OC(=O)CCCC(=O)OC2CCCN(C)C2)C1 (configuration not stated)	none

Assay outcomes: PubChem BioAssay, SRMLSC
